The source of these data is PubChem BioAssay (NCATS).

Calls of active or inactive are those of the source. Where a call stands in place of a potency, no number is given. Calls come from the whole dose curve; as a rule, active = well fitted curve in the direction sought with a large enough effect; inconclusive = small, poorly fitted or top-dose-only effect, or another doubt; inactive = no such curve, though single readings can be large; an effect the other way counts as inactive or inconclusive.

One test in a line: MultiTox-Fluor Cytotoxicity Assay - LYMP1-003 - Dead Cells (AID 961).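 Note: cells exposed to compound for 16 h at 37 °C; nearly all actives have a fitted effect of over 70% in size.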 Note: potency is the fitted concentration of half-maximal effect. Conditions: LYMP1-003 lymphoblastoid cells, dead-cell protease fluorescence; series mostly up to 92.2 µM. The essentials: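 Human lymphoblastoid LYMP1-003 cells (2500/well) were treated with compounds for 16 hr at 37 C in complete medium. Dead-cell protease release was read by bis-AAF-R110 fluorescence (Ex/Em 485/520). AC50 came from Hill fits, normalized to DMSO and 15 uM tetraoctylammonium bromide.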
Consider `N[C@@H](Cc1ccc(N(CCCl)CCCl)cc1)C(=O)O`, for which the Potency result was “inactive”.

Regarding `CCCC(C)(COC(N)=O)COC(=O)NC(C)C` (centres undefined), the Potency entry is “inactive”.

Take `CNCC(O)c1ccc(O)cc1` (centres undefined): the Potency entry was “inactive”.

Consider `OCCOc1ccccc1`, for which the Potency entry was “inactive”.

Turning to `Clc1ccc(COC(Cn2ccnc2)c2ccc(Cl)cc2Cl)cc1` (centres undefined), the Potency is 63.1 µM (active).

With `Oc1ccccc1-c1ccccc1`, the Potency entry is “inactive”.

On to `CCOP(=S)(OCC)Oc1cc(C)nc(C(C)C)n1`, for which the Potency result is “inactive”.

On to `NCC(O)c1ccc(O)cc1` (centres undefined), for which the Potency result was “inactive”.

As to `c1ccc2c(c1)Nc1ccccc1S2`, the Potency entry was “inactive”.

Turning to `Oc1ccc(Cl)cc1Cc1ccccc1`, the Potency entry is “inactive”.

As to `CC(=O)Oc1ccccc1C(=O)Nc1ncc([N+](=O)[O-])s1`, the Potency is 39.8 µM (active).

Another test can be described thus: MultiTox-Fluor Cytotoxicity Assay - LYMP1-003 - Live Cells (AID 962).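 Note: cells exposed to compound for 16 hours at 37 °C.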 Note: potency is the fitted concentration of half-maximal effect. Conditions: LYMP1-003 lymphoblastoid cells, MultiTox-Fluor live-cell protease fluorescence; series mostly up to 92.2 µM. A digest of the protocol: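 Acute cytotoxicity is scored as a drop in live-cell protease activity in human lymphoblastoid LYMP1-003 cells after 16 hr compound exposure at 37 C. AC50 values come from Hill-equation modelling of concentration-response data.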
Consider `N[C@@H](Cc1ccc(N(CCCl)CCCl)cc1)C(=O)O`, for which the Potency entry was “inactive”.

Regarding `C[C@]12C/C(=C/O)C(=O)C[C@@H]1CC[C@@H]1[C@@H]2CC[C@@]2(C)[C@H]1CC[C@]2(C)O`, the Potency result was “inactive”.

In the case of `CCCC(C)(COC(N)=O)COC(=O)NC(C)C` (centres undefined), the Potency result was “inactive”.

With `CNCC(O)c1ccc(O)cc1` (centres undefined), the Potency entry was “inactive”.

As to `OCCOc1ccccc1`, the Potency result is “inactive”.

With `Clc1ccc(COC(Cn2ccnc2)c2ccc(Cl)cc2Cl)cc1` (centres undefined), the Potency result was “inactive”.

In the case of `Oc1ccccc1-c1ccccc1`, the Potency result is “inactive”.

For the compound `CCOP(=S)(OCC)Oc1cc(C)nc(C(C)C)n1`, the Potency result was “inactive”.

`NCC(O)c1ccc(O)cc1` (centres undefined): the Potency entry was “inactive”.

For the compound `c1ccc2c(c1)Nc1ccccc1S2`, the Potency result is “inactive”.

As to `Oc1ccc(Cl)cc1Cc1ccccc1`, the Potency result was “inactive”.

Turning to `CC(=O)Oc1ccccc1C(=O)Nc1ncc([N+](=O)[O-])s1`, the Potency is 39.8 µM (active).

The nature of another test: Cell Viability - LYMP1-003 - Assay at 24 hr (AID 963). Conditions: LYMP1-003 lymphoblastoid cell viability; series mostly up to 92.2 µM. The essentials: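 Cytotoxicity is scored as a concentration-dependent fall in ATP-linked luciferase signal in human lymphoblastoid LYMP1-003 cells treated 24 hr at 37 C in complete culture medium.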
In the case of `N[C@@H](Cc1ccc(N(CCCl)CCCl)cc1)C(=O)O`, the outcome was inactive.

As to `C[C@]12C/C(=C/O)C(=O)C[C@@H]1CC[C@@H]1[C@@H]2CC[C@@]2(C)[C@H]1CC[C@]2(C)O`, the compound was called inactive.

On to `CCCC(C)(COC(N)=O)COC(=O)NC(C)C` (centres undefined), for which the outcome was inactive.

For the compound `CNCC(O)c1ccc(O)cc1` (centres undefined), the result was inactive.

Take `OCCOc1ccccc1`: the outcome was inactive.

As to `Clc1ccc(COC(Cn2ccnc2)c2ccc(Cl)cc2Cl)cc1` (centres undefined), the result was inactive.

As for `Oc1ccccc1-c1ccccc1`, the result was inactive.

In the case of `CCOP(=S)(OCC)Oc1cc(C)nc(C(C)C)n1`, the compound was classed as inactive.

Consider `NCC(O)c1ccc(O)cc1` (centres undefined), for which the compound was classed as inactive.

For `c1ccc2c(c1)Nc1ccccc1S2`, the compound was called inactive.

Regarding `Oc1ccc(Cl)cc1Cc1ccccc1`, the result was inactive.
